Data reported in PubChem BioAssay AID2284132 (EPA ToxCast).
Inconclusive results are not listed. Active and inactive are the calls of the source. How the source made its calls: active means hit-call score of the fitted dose curve at least 0.9, where 1 is the maximum; inconclusive means response in the unintended direction; inactive means score below 0.9.

target: human SGK1 AGC Kinase, SGK1 (gene 6446) (UniProt O00141); assay: ERF_FR_ENZ_hSGK1: Eurofins (ERF) Enzymatic Radiometric [Km ATP] KinaseProfiler LeadHunter Assay for human SGK1 AGC Kinase
Sequence (O00141 whole entry, looked up): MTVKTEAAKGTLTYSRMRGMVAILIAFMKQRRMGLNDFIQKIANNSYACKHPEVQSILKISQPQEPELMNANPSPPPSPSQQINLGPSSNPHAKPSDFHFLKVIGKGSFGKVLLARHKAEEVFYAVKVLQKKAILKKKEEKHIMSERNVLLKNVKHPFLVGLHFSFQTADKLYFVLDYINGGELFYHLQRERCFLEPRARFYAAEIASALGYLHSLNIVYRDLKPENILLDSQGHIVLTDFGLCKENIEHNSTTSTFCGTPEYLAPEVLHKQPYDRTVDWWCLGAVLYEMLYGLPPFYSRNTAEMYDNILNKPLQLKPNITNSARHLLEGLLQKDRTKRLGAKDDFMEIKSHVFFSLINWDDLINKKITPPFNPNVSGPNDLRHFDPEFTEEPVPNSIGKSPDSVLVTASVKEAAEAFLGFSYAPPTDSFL
Method: ERF_FR_ENZ_hSGK1 is a biochemical, single-readout assay that uses extracted gene-proteins in a cell-free assay. Measurements were taken 0.5 hour after chemical dosing in a 96-well plate. See SGK1 Human AGC Kinase Enzymatic LANCE Assay [Km ATP], Cerep.ERF_FR_ENZ_hSGK1 is an assay component calculated from the ERF_FR_ENZ_hSGK1 assay. It is designed to measure enzyme activity using a type of enzyme reporter as detected by fluorescence intensity with LANCE technology.Data from the assay component ERF_FR_ENZ_hSGK1 was analyzed at the assay endpoint, ERF_FR_ENZ_hSGK1, in the positive analysis fitting direction relative to DMSO as the negative control and baseline of activity. Using a type of enzyme reporter, loss-of-signal activity can be used to understand changes in enzymatic activity as they relate to gene SGK1. To generalize the intended target to other relatable targets, this assay endpoint is annotated to the kinase intended target family, where the subfamily is serine/threonine kinase.
SGK (h) is incubated with 8 mM MOPS pH 7.0, 0.2 mM EDTA, 30 uM […], 10 mM MgAcetate and [g- 33P]-ATP (specific activity and concentration as required). The reaction is initiated by the addition of the Mg/ATP mix. After incubation for 40 minutes at room temperature, the reaction is stopped by the addition of phosphoric acid to a concentration of 0.5%. […]

Row | Compound | outcome
1 | O=C(/C=C/c1ccc(O)cc1)CC(=O)/C=C/c1ccc(O)cc1 | inactive
